Only some compounds are listed: those with a hit (about 18% of all), similar ones and a draw of the others.
TDP1 cell CPT: DT40-hTDP1 cell growth loss with CPT; 420,000 compounds, 12% hits; Potency, µM (top dose mostly 46.2 µM), for the others: at the top dose activity change, negative = growth inhibition, actives largely listed as inhibitors; chicken DT40 Tdp1-/-;hTDP1 cells + 20 nM CPT, ATP luminescence, 48 h; also: potency is read from the fitted curve at half-maximal effect; % is scaled to controls: 0 for no effect and ±100 for the full control effect; nearly all actives have a fitted effect of over 55% in size
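Chicken DT40 Tdp1-/- cells stably complemented with human TDP1 were seeded at 400 cells/well in medium containing 20 nM camptothecin, exposed to pin-transferred compounds, and grown at 37 °C for at least 48 hr. Viability was read as ATP luminescence.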
IL-1B inflam inh: inhibitors of inflammasome signaling (IL-1 beta secretion); THP-1 LPS/ATP IL-1B secretion, AlphaLISA, 16 h; stronger effect = lower value; activity change, % at 57.5 µM; 360,000 compounds, 4.7% hits; in the data active = activity change below about -50%; inconclusive = mostly about -30% to -49%; also: % is scaled to controls: 0 for no effect and ±100 for the full control effect
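THP-1 cells pretreated 1 hr with compounds (up to 57.5 uM final), then stimulated with LPS (250 ng/mL final) plus ATP (1.25 mM final); secreted IL-1B measured by AlphaLISA after 16 hr, decreased signal indicating inhibition.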
DT40 TDP1 no CPT: qHTS for Inhibitors of human tyrosyl-DNA phosphodiesterase 1 (TDP1): qHTS in cells in absence of CPT; DT40 Tdp1-/- hTDP1 cells, no CPT, ATP luminescence, 48 h; Potency, µM (doses to about 46.2 µM), inactives show top-dose activity change, negative = growth inhibition, actives largely listed as inhibitors; 420,000 compounds, 15% hits; also: potency is read from the fitted curve at half-maximal effect; % is scaled to controls: 0 for no effect and ±100 for the full control effect; nearly all actives have a fitted effect of over 55% in size
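DT40 Tdp1-/-;hTDP1 cells, no CPT (DMSO vehicle only), 400 cells/well; compounds pin-transferred; ≥48 hr, 37 °C; CellTiter-Glo 30 min RT dark, luminescence read.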
HepG2 viability: HepG2 cytotoxicity, counter-screen for TGF-b inhibitors; HepG2 CAGA-GFP viability, ATP luminescence, 18 h; Potency, µM (series often up to 46.1 µM), inactives show top-dose activity change, negative = cytotoxicity, hits mostly cytotoxic; 410,000 compounds, 0.76% hits; AID 588856; also: potency is read from the fitted curve at half-maximal effect
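HepG2 CAGA-GFP cells (1000/well, DMEM with 1% FBS) received compound, then TGF-beta at 500 pg/mL final, and were incubated 18 hours at 37 degrees C. Viability was read by CellTiter-Glo luminescence. Media-only wells were set as complete cell-killing and DMSO as no toxicity.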
TDP1 inh: inhibitors of human tyrosyl-DNA phosphodiesterase TDP1. 350,000 compounds, 0.28% hits. Potency, µM (doses to about 130 µM), inactives show top-dose activity change, negative = inhibition, usual class: inhibitors. AID 485290. recombinant TDP1, AlphaScreen DNA substrate cleavage. Q9NUW8; also: potency is read from the fitted curve at half-maximal effect; % is scaled to controls: 0 for no effect and ±100 for the full control effect; nearly all actives have a fitted effect of over 40% in size
Target sequence (Q9NUW8 whole entry, looked up): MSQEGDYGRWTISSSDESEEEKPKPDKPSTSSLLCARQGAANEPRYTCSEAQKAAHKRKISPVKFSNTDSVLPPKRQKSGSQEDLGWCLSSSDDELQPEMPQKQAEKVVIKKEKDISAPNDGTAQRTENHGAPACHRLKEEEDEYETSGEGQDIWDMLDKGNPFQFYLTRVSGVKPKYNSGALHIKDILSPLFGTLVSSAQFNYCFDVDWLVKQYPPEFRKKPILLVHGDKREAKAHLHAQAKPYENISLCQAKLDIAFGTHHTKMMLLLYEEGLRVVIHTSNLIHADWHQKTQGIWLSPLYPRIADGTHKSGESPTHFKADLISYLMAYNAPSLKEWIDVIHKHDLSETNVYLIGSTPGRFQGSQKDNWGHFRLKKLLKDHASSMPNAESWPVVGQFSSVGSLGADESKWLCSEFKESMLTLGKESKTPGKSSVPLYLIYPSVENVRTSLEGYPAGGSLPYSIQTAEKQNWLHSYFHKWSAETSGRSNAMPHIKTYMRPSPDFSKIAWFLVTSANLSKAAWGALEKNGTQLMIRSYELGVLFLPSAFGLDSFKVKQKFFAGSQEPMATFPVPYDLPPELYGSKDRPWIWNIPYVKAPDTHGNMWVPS
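Recombinant E. coli-expressed Tdp1 (1 nM) preincubated with compound 15 min at RT, then 5'-biotin/3'-phosphotyrosine-FITC DNA substrate (15 nM) added for 5 min. AlphaScreen beads (10 ug/ml) added, 10 min RT; tyrosine-FITC cleavage read as signal loss.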
TGFb inhibitor: blocks TGF-b signaling | Potency, µM (doses to about 46.1 µM), for the others: at the highest dose activity, negative = inhibition, hits mostly inhibitors | HepG2 CAGA-GFP TGF-b/SMAD3 reporter, GFP fluorescence, 18 h; TGF-beta stimulated, 500 pg/mL final | 410,000 compounds, 1.2% hits; also: potency is read from the fitted curve at half-maximal effect; % is scaled to controls: 0 for no effect and ±100 for the full control effect; nearly all actives have a fitted effect of over 65% in size
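HEPG2 CAGA-GFP cells (1000/well, DMEM with 1% FBS) were pre-incubated 2 h at 37 degrees C, given compound by pin tool, then stimulated with TGF-beta at 500 pg/mL final for 18 h before per-cell GFP fluorescence imaging.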
Active calls of the source: *; ? = inconclusive; · = no result given; ! = not confirmed by another sample; [ ] = dose if it differs, or a comment. Unless noted, calls follow the shape of the dose curve; as a rule, active = well fitted curve in the direction sought with a large enough effect; inconclusive = small, poorly fitted or top-dose-only effect, or another doubt; inactive = no such curve, though single readings can be large; an effect the other way counts as inactive or inconclusive.

SMILES | TDP1 cell CPT | IL-1B inflam inh | DT40 TDP1 no CPT | HepG2 viability | TDP1 inh | TGFb inhibitor
O=C(O)c1cc(=O)c2c3nc4ccccc4oc-3cc(=O)c2[nH]1 | 25µM* | · | 11µM*! | 3% | · | -4%
COCCn1c(C)cc(O)c(C(c2ccccc2)N2CCN(CCO)CC2)c1=O (centres undefined) | -2% | · | -7% | -19% | 3% | 24%
CCc1c(-c2ccccc2)nc2ccccc2c1C(=O)NC(C)c1ccccc1 (centres undefined) | ? | · | 23µM* | -15% | 5% | ?
Cc1cc(-n2c(C)cc(C(=O)CSc3nnc4sc5ccccc5n34)c2C)no1 | 16µM* | 25 | ? | 7% | 2% | 12%
COc1ccc(NC(=O)c2oc3ccccc3c2NC(=O)c2cc(OC)c(OC)c(OC)c2)cc1 | 21µM* | · | 12µM* | -5% | 4% | 12%
CCOC(=O)c1cc(S(=O)(=O)N2CCN(c3ccccc3)CC2)[nH]n1 | ? | · | ? | -12% | -1% | 0%
CC1(Cc2ccc(F)cc2)C(=O)Nc2ccc(-c3cccnc3)cc21 (centres undefined) | 23µM* | 91 | 10µM* | -46% | · | -6%
CCc1c(C#N)c(SCCC(=O)Nc2cccc(OC)c2)nc2c1C(=O)CC(C)(C)C2 | ? | 0 | 16µM* | -1% | 5% | ?
c1cnc2ccc3ncccc3c2c1 | ? | -24 | -11% | 0% | -7% | 4%
Nc1nc(=S)[nH]c2n[nH]nc12 | 4.5µM* | · | 3.5µM* | 1% | · | 12%
CN(C)c1ccc(Sc2ccc3nc(N)nc(N)c3c2)cc1 | 1.8µM* | -15 | 0.65µM* | 0.32µM* | · | ?
Cc1nnc(C(C)C)n1C1C[C@H]2CC[C@@H](C1)N2CC[C@H](NC(=O)C1CCC(F)(F)CC1)c1ccccc1 (some centres undefined) | -4% | · | -9% | · | · | ·
CCN(CC)S(=O)(=O)c1ccc2oc(C(=O)N3CCc4ccccc4C3)c(C)c2c1 | ? | -27 | 2.1µM* | 2% | -1% | 2%
COc1cc(Cn2c(=O)sc3ccccc32)ccc1OC(C)C | ? | · | 21µM* | -24% | -4% | -2%
Cc1cc(C)c(S(=O)(=O)N2CCN(C(=O)c3ccc(-n4cncn4)c([N+](=O)[O-])c3)CC2)c(C)c1 | ? | -4 | 13µM* | -21% | 1% | -17%
Clc1cccc(N2CCN(c3nnnn3-c3ccccc3)CC2)c1 | -13% | 13 | -3% | 2% | 0% | -18%
CN(c1ccccc1)S(=O)(=O)c1ccc(NC(=O)c2ccccc2C(=O)O)cc1 | ? | -4 | ? | 36% | · | 6%
CNNC(=S)Nc1cccc(C(F)(F)F)c1 | 1% | 0 | 1% | 68% | 6% | 2%
CCCOc1ccc(NC(=O)CC2C(=O)N(c3cccc(OC)c3)C(=O)N2Cc2cccs2)cc1 (centres undefined) | ? | · | 21µM* | -24% | 0% | -35%
Cc1ccc2cc(CN(CC3CCCO3)S(=O)(=O)c3ccc4c(c3)OCCO4)c(=O)[nH]c2c1C (centres undefined) | 18µM* | -5 | 21µM* | -19% | · | 0%
CCCCC(=Nc1ccccc1OC)C1=C(O)CC(c2ccccc2)CC1=O (centres undefined) | -13% | 12 | -29% | -2% | 0% | -27%
O=C(O)COc1ccccc1/C=N/NC(=O)c1cc(-c2ccccc2)nc2ccccc12 | -27% | 0 | -28% | 6% | 8% | -1%
O=C1NCCOC(=O)[C@H](Cc2ccc(F)cc2)C/C=C\C[C@H]1CC(=O)N(CCO)Cc1ccccc1 | 8.2µM* | 6 | 9.2µM* | -1% | 1% | -11%
O=C(CCNS(=O)(=O)c1ccc2c(c1)CCN2C(=O)C1CC1)N1CCN(c2ccc(F)cc2)CC1 | 3.3µM* | · | 9.2µM* | -18% | 2% | ?
CC(=O)Nc1ccc(C(=O)N/C(=C/c2ccccc2)C(=O)N2CCCCC2)cc1 | -3% | -6 | -2% | 7% | · | 4%
SMILES | TDP1 cell CPT | IL-1B inflam inh | DT40 TDP1 no CPT | HepG2 viability | TDP1 inh | TGFb inhibitor
COc1cc(/C=C2\C(=O)ON=C2c2ccc(Cl)cc2)ccc1O | 16µM* | -95* | 23µM* | -169% | · | -10%
Cc1ccc(C(=O)Nc2nc(-c3ccccn3)cs2)cc1S(=O)(=O)N1CCOCC1 | 1.3µM* | 171 | 0.73µM* | -28% | 4% | ?
CCc1cc(C(=O)NNC(=O)CCl)sc1C | 15µM* | -28 | ? | -31% | 6% | 1%
Cc1cc2oc3c(c(=O)c2cc1C)C1(C(=O)N(C)c2ccccc21)N(CCO)C3=O (centres undefined) | -22% | · | 2% | 0% | 4% | -37%
Cc1ccc(S(=O)(=O)Nc2ccc3c(c2)C(=O)N([C@H](C)CO)C[C@H](C)[C@@H](CN(C)C(=O)Nc2ccc(C(F)(F)F)cc2)O3)cc1 | ? | ? | ? | -4% | 1% | -39%
COc1ccc(/C=C/C(=O)C2CC2)cc1COc1cccc(C)c1C | ? | -62* | 23µM* | 5% | · | -23%
Cc1cccc(C)c1-n1nnnc1C1c2ccccc2C(=O)N1CCc1ccccc1F (centres undefined) | ? | 7 | 16µM* | · | · | ·
COc1ccc(-c2cc3c(=O)n(CC(=O)NCCCN4CCC(N5CCCCC5)CC4)ncn3n2)cc1 | 15µM* | -12 | ? | -4% | 2% | 2%
COC(=O)c1cn(CCOc2ccc(C)cc2)c2ccccc12 | ? | 19 | ? | -15% | -6% | -4%
Cc1cc(C)n(CC(=O)NNC(=O)C2CC(=O)N(Cc3ccccc3Cl)C2)n1 (centres undefined) | 4% | 1 | ? | -3% | -8% | 6%
O=C(NCc1ccccn1)c1ccc(-c2ccccc2)cc1 | 13% | ? | -1% | -11% | 6% | 4%
CCOC(=O)c1sc2nc(C)nc(NCCc3ccccn3)c2c1C | 21µM* | -55* | 21µM* | 12% | 3% | 4%
CCCCNc1c(-c2ccc(SC3CCCCC3)cc2)nc2cnccn12 | 15µM* | -13 | ? | -37% | -1% | ?
COc1cccc(C(=O)Oc2ccc(/C=N/Nc3ccc(C(=O)O)cc3)cc2OC)c1 | ? | -1 | 29µM* | -7% | · | 1%
COc1ccc(NC(=O)CN2CCC(NC(=O)c3ccco3)CC2)c([N+](=O)[O-])c1 | -27% | -10 | -29% | -29% | 0% | -1%
CCOC(=O)CSc1nc2ccccc2c(=O)n1CC1CCC(C(=O)NCc2ccco2)CC1 (centres undefined) | ? | 0 | 23µM* | -26% | 2% | -17%
